According to PubChem BioAssay (NCI):
This is part of a sample that, as a whole, favours compounds with a hit. Of some 83,000 tested, about 20% had one in any assay.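 Assay: single dose, 48 h. Readout: percent growth (0 = no net growth; negative = cell death). Active: <10.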 Calls of active or inactive are those of the source.

Assays:
Assay in all cases: NCI-60 one-dose screen, 48 h (100 = growth as untreated, 0 = no growth, -100 = all killed)
Settings in all cases: 10 µM unless noted
T-47D breast = tested on: T-47D breast
BT-549 breast = tested on: BT-549 breast
MDA-MB-435 melanoma = tested on: MDA-MB-435 melanoma
SW-620 colon = tested on: SW-620 colon
HCT-116 colon = tested on: HCT-116 colon
HCC-2998 colon = tested on: HCC-2998 colon
KM12 colon = tested on: KM12 colon
MDA-MB-468 breast = tested on: MDA-MB-468 breast

Measured: growth

C=C1CC[C@@H]2[C@]3(C)COC(c4cn[nH]c4-c4cccc(Br)c4)O[C@@H]3CC[C@@]2(C)[C@@H]1C/C=C1/C(=O)OCC1O (stereo partly specified)
active: T-47D breast -6.99% | BT-549 breast -94.2% | MDA-MB-435 melanoma -50.2% | SW-620 colon -81.1% | HCT-116 colon -95.9% | HCC-2998 colon -100% | KM12 colon -67.1% | MDA-MB-468 breast -95.4%

CC1=C(C#N)C2=NNCC(c3ccccc3)=NN2C(c2ccccc2)=C1
inactive: T-47D breast 98.8% | BT-549 breast 104% | MDA-MB-435 melanoma 106% | SW-620 colon 98% | HCT-116 colon 101% | HCC-2998 colon 118% | KM12 colon 107% | MDA-MB-468 breast 124%

COc1ccc2[nH]c(=O)c(CSc3nccc(-c4ccc(OC)c(OC)c4)n3)cc2c1
active: T-47D breast -2.81% | BT-549 breast -43.8% | HCT-116 colon 8.21% | MDA-MB-468 breast -12.3%
inactive: MDA-MB-435 melanoma 11.4% | SW-620 colon 44.5% | HCC-2998 colon 26.3% | KM12 colon 32.2%

COc1ccc(-c2ccc(SCC(=O)Nc3ccc(S(N)(=O)=O)cc3Br)nn2)cc1
inactive: T-47D breast 76.9% | BT-549 breast 49.3% | MDA-MB-435 melanoma 108% | SW-620 colon 91.3% | HCT-116 colon 79.4% | HCC-2998 colon 99.3% | KM12 colon 88.7% | MDA-MB-468 breast 86.9%

O=C(/C=C/Nc1ccc2oc(=O)ccc2c1)c1cc2cc(Br)ccc2oc1=O
inactive: T-47D breast 94.4% | BT-549 breast 87.9% | MDA-MB-435 melanoma 103% | SW-620 colon 105% | HCT-116 colon 101% | HCC-2998 colon 113% | KM12 colon 111% | MDA-MB-468 breast 98.9%

COc1c(F)ccc(C(=O)Nc2ccc3nc(NC(=O)C4CCCN(S(=O)(=O)c5ccc(Br)c(F)c5)C4)sc3c2)c1F (stereo unspecified)
inactive: T-47D breast 67.5% | BT-549 breast 77% | MDA-MB-435 melanoma 92.3% | SW-620 colon 96.5% | HCT-116 colon 62.7% | HCC-2998 colon 109% | KM12 colon 79.2% | MDA-MB-468 breast 92%

CC12CC[C@@H]3[C@]4(C)COC(c5cn[nH]c5-c5ccc(Br)cc5)O[C@@H]4CC[C@@]3(C)[C@@H]1CC(C1=CCOC1=O)O2 (stereo partly specified)
inactive: T-47D breast 16.3% | BT-549 breast 21.7% | MDA-MB-435 melanoma 51.8% | SW-620 colon 62.1% | HCT-116 colon 23.4% | HCC-2998 colon 55.8% | KM12 colon 39%
active: MDA-MB-468 breast 9.94%
